# Experimental data as given in PMC7862700, “An all-to-all approach to the identification of sequence-specific readers for epigenetic DNA modifications on cytosine”.
# Experiments:
# Assay in all cases: DAPPL (digital affinity profiling via proximity ligation, sequencing); 10 mM Tris-HCl pH 7.5, 50 mM NaCl, 1 mM DTT, 4% glycerol, room temperature, 30 min; GST-TFs on glutathione beads, 16-mer random dsDNA library, 0.1% formaldehyde crosslink after washing; high values mean tight binding
# [1] = target: T1, FEV (Homo sapiens, UniProt Q99581 1-238); settings: protein: recombinant; tags: N-terminal GST; dsDNA, one strand shown
# T1 sequence: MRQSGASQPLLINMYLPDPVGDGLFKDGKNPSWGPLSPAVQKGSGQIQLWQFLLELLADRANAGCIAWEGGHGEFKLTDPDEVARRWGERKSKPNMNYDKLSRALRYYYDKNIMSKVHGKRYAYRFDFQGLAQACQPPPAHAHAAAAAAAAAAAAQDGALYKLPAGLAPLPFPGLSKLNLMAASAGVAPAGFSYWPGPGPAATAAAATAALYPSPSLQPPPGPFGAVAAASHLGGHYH
# How it was run: (§1)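 The binding signal reported is, for every hexamer, its read frequency for a factor over its read frequency for the tag-only sample. Reads came from pools of yeast-expressed, GST-fused human transcription factors on glutathione beads, barcoded with DNA and mixed with that sample, which were incubated with 200 nmole of a random double-stranded 16-mer DNA library in Tris/NaCl/DTT/glycerol buffer at room temperature for 30 min. After washing, the pools were crosslinked with 0.1% formaldehyde, proximity-ligated with BsaI/T4 ligase for 1 h at 37 °C, PCR-amplified and sequenced on an Illumina NextSeq500.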
# [2] = target: ETV5 (Homo sapiens, UniProt P41161 1-510); settings: protein: recombinant; tags: N-terminal GST; dsDNA, one strand shown
# Chain of ETV5 (P41161 whole entry): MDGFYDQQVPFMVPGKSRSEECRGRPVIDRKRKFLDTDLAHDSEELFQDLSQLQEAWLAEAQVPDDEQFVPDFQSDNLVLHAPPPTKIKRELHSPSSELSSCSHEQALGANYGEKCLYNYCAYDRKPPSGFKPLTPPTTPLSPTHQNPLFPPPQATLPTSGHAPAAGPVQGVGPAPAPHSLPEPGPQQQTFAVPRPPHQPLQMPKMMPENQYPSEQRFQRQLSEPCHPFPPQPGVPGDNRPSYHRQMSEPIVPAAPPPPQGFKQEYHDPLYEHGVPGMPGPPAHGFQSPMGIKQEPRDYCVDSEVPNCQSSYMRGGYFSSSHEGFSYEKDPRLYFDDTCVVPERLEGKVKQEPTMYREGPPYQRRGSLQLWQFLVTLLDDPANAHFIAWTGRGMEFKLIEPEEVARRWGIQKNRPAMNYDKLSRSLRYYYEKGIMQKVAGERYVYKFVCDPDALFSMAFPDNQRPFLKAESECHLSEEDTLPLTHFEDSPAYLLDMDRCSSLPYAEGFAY
# How it was run: as §1
# [3] = target: HSF1 (Homo sapiens, UniProt Q00613 1-529); settings: protein: recombinant; tags: N-terminal GST; chain copies: 3; dsDNA, one strand shown
# Chain of HSF1 (Q00613 whole entry): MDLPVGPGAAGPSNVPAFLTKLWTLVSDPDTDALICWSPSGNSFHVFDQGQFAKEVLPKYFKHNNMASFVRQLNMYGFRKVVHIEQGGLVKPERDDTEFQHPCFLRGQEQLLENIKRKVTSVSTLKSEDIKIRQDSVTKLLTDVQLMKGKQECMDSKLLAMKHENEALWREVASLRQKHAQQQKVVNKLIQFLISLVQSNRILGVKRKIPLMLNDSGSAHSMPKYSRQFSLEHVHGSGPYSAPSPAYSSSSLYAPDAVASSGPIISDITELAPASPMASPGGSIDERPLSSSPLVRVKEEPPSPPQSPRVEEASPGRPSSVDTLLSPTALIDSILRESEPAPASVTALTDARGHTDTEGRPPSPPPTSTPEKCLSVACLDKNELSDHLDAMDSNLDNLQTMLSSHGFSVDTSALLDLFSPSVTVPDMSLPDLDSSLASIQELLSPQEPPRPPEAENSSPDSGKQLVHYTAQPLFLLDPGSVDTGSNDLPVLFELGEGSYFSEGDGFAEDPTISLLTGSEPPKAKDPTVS
# How it was run: as §1
# [4] = target: T2, SPIC (Homo sapiens, UniProt Q8N5J4 1-248); settings: protein: recombinant; tags: N-terminal GST; dsDNA, one strand shown
# T2 sequence: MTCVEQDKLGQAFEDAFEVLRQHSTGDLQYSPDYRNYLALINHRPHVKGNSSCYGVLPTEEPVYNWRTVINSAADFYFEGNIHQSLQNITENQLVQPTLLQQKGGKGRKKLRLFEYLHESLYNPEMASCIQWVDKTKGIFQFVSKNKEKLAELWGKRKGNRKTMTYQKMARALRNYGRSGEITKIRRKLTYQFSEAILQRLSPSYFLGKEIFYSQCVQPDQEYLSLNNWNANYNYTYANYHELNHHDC
# How it was run: as §1
# [5] = target: ELF4 (Homo sapiens, UniProt Q99607 1-663); settings: protein: recombinant; tags: N-terminal GST; dsDNA, one strand shown
# Chain of ELF4 (Q99607 whole entry): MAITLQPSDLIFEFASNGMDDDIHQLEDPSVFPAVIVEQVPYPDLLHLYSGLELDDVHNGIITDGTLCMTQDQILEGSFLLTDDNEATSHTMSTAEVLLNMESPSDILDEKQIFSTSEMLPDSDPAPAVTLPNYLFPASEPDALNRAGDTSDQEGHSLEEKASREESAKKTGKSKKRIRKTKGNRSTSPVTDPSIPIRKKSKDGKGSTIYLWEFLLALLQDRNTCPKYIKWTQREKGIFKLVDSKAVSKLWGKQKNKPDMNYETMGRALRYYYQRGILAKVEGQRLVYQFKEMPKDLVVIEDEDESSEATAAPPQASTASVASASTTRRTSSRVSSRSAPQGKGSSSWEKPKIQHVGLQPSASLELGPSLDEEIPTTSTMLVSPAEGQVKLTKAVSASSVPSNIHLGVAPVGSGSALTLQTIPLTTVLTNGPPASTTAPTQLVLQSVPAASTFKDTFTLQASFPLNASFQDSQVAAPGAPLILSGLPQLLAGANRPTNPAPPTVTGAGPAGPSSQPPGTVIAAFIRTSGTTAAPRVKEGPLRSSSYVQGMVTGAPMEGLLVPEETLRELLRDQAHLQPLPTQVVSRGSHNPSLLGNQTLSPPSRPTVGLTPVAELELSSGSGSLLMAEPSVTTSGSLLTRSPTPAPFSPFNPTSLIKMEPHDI
# How it was run: as §1
# [6] = target: T3, ELK4 (Homo sapiens, UniProt P28324-2 1-405); settings: protein: recombinant; tags: N-terminal GST; dsDNA, one strand shown
# T3 sequence: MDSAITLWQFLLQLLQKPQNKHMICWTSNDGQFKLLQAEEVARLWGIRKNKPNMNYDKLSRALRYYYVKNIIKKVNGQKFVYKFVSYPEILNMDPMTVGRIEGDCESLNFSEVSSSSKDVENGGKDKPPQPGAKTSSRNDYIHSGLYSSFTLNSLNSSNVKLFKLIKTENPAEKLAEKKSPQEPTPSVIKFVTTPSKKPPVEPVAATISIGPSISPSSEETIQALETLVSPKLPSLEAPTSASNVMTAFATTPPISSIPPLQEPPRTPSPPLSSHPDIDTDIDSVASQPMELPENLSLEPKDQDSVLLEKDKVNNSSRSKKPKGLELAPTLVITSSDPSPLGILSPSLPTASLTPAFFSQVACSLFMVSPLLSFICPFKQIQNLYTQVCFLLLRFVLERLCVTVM
# How it was run: as §1
# [7] = target: T4, ETV2 (Homo sapiens, UniProt O00321 1-342); settings: protein: recombinant; tags: N-terminal GST; dsDNA, one strand shown
# T4 sequence: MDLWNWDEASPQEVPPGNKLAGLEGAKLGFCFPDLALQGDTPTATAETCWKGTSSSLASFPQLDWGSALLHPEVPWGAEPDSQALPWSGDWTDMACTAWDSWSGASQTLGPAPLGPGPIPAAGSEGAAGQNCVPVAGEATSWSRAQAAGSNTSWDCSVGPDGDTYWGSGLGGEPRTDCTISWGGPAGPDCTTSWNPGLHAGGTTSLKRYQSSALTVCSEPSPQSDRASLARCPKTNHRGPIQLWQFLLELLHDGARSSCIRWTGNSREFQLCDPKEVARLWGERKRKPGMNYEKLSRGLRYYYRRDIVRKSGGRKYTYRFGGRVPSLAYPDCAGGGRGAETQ
# How it was run: as §1
# [8] = target: T5, ELF3 (Homo sapiens, UniProt P78545 1-371); settings: protein: recombinant; tags: N-terminal GST; dsDNA, one strand shown
# T5 sequence: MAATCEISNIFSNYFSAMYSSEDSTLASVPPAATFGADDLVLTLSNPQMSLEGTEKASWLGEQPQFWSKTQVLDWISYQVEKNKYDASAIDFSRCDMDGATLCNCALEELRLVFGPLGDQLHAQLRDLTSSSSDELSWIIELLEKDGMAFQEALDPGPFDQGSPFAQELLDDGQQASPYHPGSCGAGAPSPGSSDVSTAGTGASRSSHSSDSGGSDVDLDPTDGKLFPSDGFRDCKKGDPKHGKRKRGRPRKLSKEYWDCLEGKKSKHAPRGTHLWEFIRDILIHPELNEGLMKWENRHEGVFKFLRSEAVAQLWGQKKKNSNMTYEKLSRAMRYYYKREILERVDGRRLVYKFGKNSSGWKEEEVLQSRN
# How it was run: as §1
# [9] = target: CRX (Homo sapiens, UniProt O43186 1-299); settings: protein: recombinant; tags: N-terminal GST; dsDNA, one strand shown
# Chain of CRX (O43186 whole entry): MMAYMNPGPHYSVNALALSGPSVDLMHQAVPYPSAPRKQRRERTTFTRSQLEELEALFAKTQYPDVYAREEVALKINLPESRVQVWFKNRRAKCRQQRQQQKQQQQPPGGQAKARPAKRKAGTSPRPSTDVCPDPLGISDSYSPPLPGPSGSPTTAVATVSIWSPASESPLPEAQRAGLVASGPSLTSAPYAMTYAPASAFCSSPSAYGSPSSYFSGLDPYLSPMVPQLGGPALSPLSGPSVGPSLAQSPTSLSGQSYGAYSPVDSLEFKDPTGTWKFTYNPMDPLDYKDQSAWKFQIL
# How it was run: as §1
# [10] = target: ETV1 (Homo sapiens, UniProt P50549 1-477); settings: protein: recombinant; tags: N-terminal GST; dsDNA, one strand shown
# Chain of ETV1 (P50549 whole entry): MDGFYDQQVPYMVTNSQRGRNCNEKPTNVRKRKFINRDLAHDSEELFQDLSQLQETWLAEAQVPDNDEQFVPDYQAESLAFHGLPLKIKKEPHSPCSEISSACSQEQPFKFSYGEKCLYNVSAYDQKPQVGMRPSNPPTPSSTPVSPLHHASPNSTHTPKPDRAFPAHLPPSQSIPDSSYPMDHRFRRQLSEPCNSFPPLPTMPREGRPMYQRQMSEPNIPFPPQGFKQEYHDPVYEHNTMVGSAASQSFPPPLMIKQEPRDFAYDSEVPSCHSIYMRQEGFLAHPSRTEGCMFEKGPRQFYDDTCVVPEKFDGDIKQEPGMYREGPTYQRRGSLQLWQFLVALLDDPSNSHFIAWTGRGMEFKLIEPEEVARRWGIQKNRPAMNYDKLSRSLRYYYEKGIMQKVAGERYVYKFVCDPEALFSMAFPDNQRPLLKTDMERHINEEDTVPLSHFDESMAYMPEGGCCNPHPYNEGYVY
# How it was run: as §1
# [11] = target: T6, ERF (Homo sapiens, UniProt P50548 1-548); settings: protein: recombinant; tags: N-terminal GST; dsDNA, one strand shown
# T6 sequence: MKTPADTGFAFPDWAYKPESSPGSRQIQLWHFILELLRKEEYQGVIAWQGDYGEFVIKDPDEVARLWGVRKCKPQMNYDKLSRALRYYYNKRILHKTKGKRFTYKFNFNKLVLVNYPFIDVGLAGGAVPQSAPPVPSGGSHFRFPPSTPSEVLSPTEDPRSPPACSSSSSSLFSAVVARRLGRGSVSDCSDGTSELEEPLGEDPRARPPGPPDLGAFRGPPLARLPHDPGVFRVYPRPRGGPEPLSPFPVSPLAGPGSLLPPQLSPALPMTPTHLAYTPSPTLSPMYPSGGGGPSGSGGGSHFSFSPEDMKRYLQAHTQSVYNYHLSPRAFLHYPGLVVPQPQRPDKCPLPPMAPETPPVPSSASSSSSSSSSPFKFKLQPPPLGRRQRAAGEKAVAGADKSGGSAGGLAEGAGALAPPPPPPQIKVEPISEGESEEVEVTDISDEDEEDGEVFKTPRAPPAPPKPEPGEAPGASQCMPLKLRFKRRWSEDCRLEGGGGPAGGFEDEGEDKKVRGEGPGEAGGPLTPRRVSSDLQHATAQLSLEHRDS
# How it was run: as §1
# [12] = target: T7, ETV3L (Homo sapiens, UniProt Q6ZN32 1-361); settings: protein: recombinant; tags: N-terminal GST; dsDNA, one strand shown
# T7 sequence: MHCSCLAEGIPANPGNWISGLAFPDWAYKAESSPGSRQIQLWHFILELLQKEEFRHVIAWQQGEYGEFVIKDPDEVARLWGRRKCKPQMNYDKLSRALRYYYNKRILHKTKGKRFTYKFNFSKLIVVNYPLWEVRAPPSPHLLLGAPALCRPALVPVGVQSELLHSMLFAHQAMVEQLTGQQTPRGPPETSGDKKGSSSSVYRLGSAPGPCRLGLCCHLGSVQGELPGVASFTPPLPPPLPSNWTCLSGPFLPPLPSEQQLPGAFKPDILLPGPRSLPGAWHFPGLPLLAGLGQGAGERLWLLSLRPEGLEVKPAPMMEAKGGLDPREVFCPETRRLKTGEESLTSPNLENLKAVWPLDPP
# How it was run: as §1
# [13] = target: T8, ETS2 (Homo sapiens, UniProt P15036 1-469); settings: protein: recombinant; tags: N-terminal GST; dsDNA, one strand shown
# T8 sequence: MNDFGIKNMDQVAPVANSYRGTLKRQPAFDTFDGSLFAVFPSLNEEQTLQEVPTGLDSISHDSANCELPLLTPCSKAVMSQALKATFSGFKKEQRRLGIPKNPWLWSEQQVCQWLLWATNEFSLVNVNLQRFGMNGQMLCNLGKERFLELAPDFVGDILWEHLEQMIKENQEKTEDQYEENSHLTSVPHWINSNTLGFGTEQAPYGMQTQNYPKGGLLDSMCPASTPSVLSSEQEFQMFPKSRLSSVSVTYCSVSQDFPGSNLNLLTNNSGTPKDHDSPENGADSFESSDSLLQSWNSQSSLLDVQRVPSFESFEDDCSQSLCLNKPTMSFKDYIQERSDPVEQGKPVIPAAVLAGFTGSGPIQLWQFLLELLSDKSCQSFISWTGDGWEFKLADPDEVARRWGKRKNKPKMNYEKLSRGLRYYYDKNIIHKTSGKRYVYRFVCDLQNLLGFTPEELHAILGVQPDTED
# How it was run: as §1
# [14] = target: T9, SPDEF (Homo sapiens, UniProt O95238 1-335); settings: protein: recombinant; tags: N-terminal GST; dsDNA, one strand shown
# T9 sequence: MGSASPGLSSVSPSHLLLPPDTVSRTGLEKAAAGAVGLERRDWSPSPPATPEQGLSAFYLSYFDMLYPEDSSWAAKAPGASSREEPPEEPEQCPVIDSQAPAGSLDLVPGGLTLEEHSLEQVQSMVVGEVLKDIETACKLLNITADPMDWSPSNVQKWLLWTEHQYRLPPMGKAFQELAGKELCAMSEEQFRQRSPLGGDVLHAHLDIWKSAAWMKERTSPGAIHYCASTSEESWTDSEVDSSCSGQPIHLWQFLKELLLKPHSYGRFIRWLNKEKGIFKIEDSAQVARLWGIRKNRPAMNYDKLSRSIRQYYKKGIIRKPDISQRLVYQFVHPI
# How it was run: as §1
# [15] = target: T10, ETV7 (Homo sapiens, UniProt Q9Y603 1-341); settings: protein: recombinant; tags: N-terminal GST; dsDNA, one strand shown
# T10 sequence: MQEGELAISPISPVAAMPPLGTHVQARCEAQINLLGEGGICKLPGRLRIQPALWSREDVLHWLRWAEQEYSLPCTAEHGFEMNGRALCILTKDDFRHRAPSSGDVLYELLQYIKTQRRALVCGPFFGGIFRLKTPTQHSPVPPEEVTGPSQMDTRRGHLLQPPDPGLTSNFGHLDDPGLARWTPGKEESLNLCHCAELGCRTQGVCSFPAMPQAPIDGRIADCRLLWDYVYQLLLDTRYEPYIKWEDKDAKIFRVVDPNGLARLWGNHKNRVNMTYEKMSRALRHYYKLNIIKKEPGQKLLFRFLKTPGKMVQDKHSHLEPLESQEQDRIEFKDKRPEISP
# How it was run: as §1
# [16] = target: T11, ELF5 (Homo sapiens, UniProt Q9UKW6-2 1-255); settings: protein: recombinant; tags: N-terminal GST; dsDNA, one strand shown
# T11 sequence: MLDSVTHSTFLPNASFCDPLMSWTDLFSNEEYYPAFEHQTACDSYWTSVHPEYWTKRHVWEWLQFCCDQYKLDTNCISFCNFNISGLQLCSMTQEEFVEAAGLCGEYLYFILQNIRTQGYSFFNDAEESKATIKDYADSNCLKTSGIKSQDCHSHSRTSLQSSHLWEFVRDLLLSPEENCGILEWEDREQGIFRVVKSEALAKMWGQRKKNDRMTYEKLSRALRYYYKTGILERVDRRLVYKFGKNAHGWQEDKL
# How it was run: as §1
# [17] = target: T12, ETV3 (Homo sapiens, UniProt P41162-2 1-143); settings: protein: recombinant; tags: N-terminal GST; dsDNA, one strand shown
# T12 sequence: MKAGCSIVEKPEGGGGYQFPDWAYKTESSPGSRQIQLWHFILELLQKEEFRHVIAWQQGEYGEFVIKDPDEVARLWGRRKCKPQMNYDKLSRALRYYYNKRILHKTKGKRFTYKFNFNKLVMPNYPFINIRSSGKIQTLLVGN
# How it was run: as §1
# [18] = target: ETV6 (Homo sapiens, UniProt P41212 1-452); settings: protein: recombinant; tags: N-terminal GST; dsDNA, one strand shown
# Chain of ETV6 (P41212 whole entry): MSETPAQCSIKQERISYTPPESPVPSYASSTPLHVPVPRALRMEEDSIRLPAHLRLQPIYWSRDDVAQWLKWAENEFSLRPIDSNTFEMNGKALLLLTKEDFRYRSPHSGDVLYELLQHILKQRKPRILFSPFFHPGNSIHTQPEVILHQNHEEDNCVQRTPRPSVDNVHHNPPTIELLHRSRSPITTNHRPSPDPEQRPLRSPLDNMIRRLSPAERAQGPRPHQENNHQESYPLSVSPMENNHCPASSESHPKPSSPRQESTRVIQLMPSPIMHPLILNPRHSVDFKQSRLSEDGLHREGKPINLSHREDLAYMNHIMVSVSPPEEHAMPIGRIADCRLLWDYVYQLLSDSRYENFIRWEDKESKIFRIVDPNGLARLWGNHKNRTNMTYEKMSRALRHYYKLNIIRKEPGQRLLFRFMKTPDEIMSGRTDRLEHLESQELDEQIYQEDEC
# How it was run: as §1
sequence,measurement,setting,value
CAATAA,binding signal,[1],"1.1 fold enrichment (6-mer frequency, TF over GST control)"
same,binding signal,[2],"1.14 fold enrichment (6-mer frequency, TF over GST control)"
same,binding signal,[3],"1.24 fold enrichment (6-mer frequency, TF over GST control)"
same,binding signal,[4],"1.2 fold enrichment (6-mer frequency, TF over GST control)"
same,binding signal,[5],"1.16 fold enrichment (6-mer frequency, TF over GST control)"
same,binding signal,[6],"1.14 fold enrichment (6-mer frequency, TF over GST control)"
same,binding signal,[7],"1.14 fold enrichment (6-mer frequency, TF over GST control)"
same,binding signal,[8],"1.27 fold enrichment (6-mer frequency, TF over GST control)"
same,binding signal,[9],"1.46 fold enrichment (6-mer frequency, TF over GST control)"
same,binding signal,[10],"1.11 fold enrichment (6-mer frequency, TF over GST control)"
same,binding signal,[11],"1.15 fold enrichment (6-mer frequency, TF over GST control)"
same,binding signal,[12],"1.13 fold enrichment (6-mer frequency, TF over GST control)"
same,binding signal,[13],"1.19 fold enrichment (6-mer frequency, TF over GST control)"
same,binding signal,[14],"1.05 fold enrichment (6-mer frequency, TF over GST control)"
same,binding signal,[15],"1.06 fold enrichment (6-mer frequency, TF over GST control)"
same,binding signal,[16],"1.06 fold enrichment (6-mer frequency, TF over GST control)"
same,binding signal,[17],"1.14 fold enrichment (6-mer frequency, TF over GST control)"
same,binding signal,[18],"1.12 fold enrichment (6-mer frequency, TF over GST control)"
